Records with an inconclusive call do not appear. Activity calls are given as the source filed them. Rule for the calls, unless noted: active = hit-call score of the fitted dose curve at least 0.9, where 1 is the maximum; inactive = score below 0.9.
Tests used:
[1] = target: Glucocorticoid receptor (Homo sapiens) (UniProt P04150); assay: ATG_GR_TRANS: Attagene TRANS-FACTORIAL HepG2 Assay for human Glucocorticoid Receptor (GR) (AID 2282978; active = hit-call score of the fitted dose curve at least 0.9, where 1 is the maximum;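 note: activators score as hits since higher reporter transcript over DMSO is fitted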); settings: HepG2 Attagene TRANS GR reporter, mRNA transcription
Outline: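 Measurement of GAL4-UAS-driven reporter mRNA in human HepG2 liver cells 24 h post-dosing, using RT-PCR with fluorescent labelling and capillary electrophoresis; the transfected constructs report exogenous NR-GAL4 chimera activity, fitted upward against DMSO.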

[2] = target: Hepatocyte nuclear factor 4-alpha (Homo sapiens) (UniProt P41235); assay: ATG_HNF4a_TRANS: Attagene TRANS-FACTORIAL HepG2 Assay for human Hepatocyte Nuclear Factor 4 alpha (HNF4a) (AID 2282982; active = hit-call score of the fitted dose curve at least 0.9, where 1 is the maximum); settings: HepG2 HNF4a transactivation reporter, mRNA readout
Outline: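 Readout is fluorescent reporter-transcript fragments resolved by capillary electrophoresis after RT-PCR from HepG2 cells dosed for 24 h. Cells carried transfected GAL4-UAS reporter constructs measuring exogenous NR-GAL4 chimera activity; DMSO served as baseline.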

[3] = ATG_M_06_TRANS: Attagene TRANS-FACTORIAL HepG2 Assay for M06 Transcription Factor (Internal Marker) (AID 2282983; active = hit-call score of the fitted dose curve at least 0.9, where 1 is the maximum;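 note: reporter transcript level by RT-PCR then capillary electrophoresis fluorescence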); settings: HepG2 Attagene TRANS M06 internal marker reporter
Outline: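 Transfect HepG2 with MRTUs → dose compounds 24 h → isolate RNA, oligo(dT) RT → PCR with reporter primers → 6-FAM primer extension → HpaI digest → CE fragment analysis. Positive direction vs DMSO.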

[4] = ATG_M_32_TRANS: Attagene TRANS-FACTORIAL HepG2 Assay for M32 Transcription Factor (Internal Marker) (AID 2282984; active = hit-call score of the fitted dose curve at least 0.9, where 1 is the maximum;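 note: transcript level of a background control reporter unit measured by RT-PCR and capillary electrophoresis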); settings: HepG2 Attagene TRANS M32 internal marker reporter
Outline: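 Measures reporter mRNA induction in human HepG2 liver cells after 24 h chemical treatment. Transcripts from transiently transfected GAL4-UAS reporter units are amplified, fluorescently labelled and sized by capillary electrophoresis; gain of signal relative to DMSO.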

[5] = target: Nuclear receptor subfamily 4 group A member 2 (Homo sapiens) (UniProt P43354); assay: ATG_NURR1_TRANS: Attagene TRANS-FACTORIAL HepG2 Assay for human Nuclear Receptor Related Protein 1 (NURR1) (AID 2282985; active = hit-call score of the fitted dose curve at least 0.9, where 1 is the maximum); settings: HepG2 Attagene TRANS reporter, mRNA readout
Outline: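 Transient transfection of HepG2, human liver cells, with multiple GAL4-UAS reporter transcription units. Cells dosed 24 h, RNA isolated, reverse-transcribed, PCR-amplified, FAM-labelled, HpaI-digested, sized by capillary electrophoresis. DMSO served as negative control.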

[6] = target: Transcriptional activator Myb (Homo sapiens) (UniProt P10242); assay: ATG_Myb_CIS: Attagene CIS-FACTORIAL HepG2 Assay for human Myeloblastosis (Myb) Proto-Oncogene Transcription Factor (AID 2282986); settings: HepG2 Attagene CIS-FACTORIAL Myb reporter transcription; actives raise or lower the signal
Outline: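 Fluorescence signals from capillary electrophoresis of RT-PCR-amplified reporter cDNA give the read-out. Cells: HepG2 transfected with multiple cis-regulated reporter units. Exposure lasts 24 hours; DMSO defines baseline for gain or loss of signal.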

[7] = target: Nuclear respiratory factor 1 (Homo sapiens) (UniProt Q16656); assay: ATG_NRF1_CIS: Attagene CIS-FACTORIAL HepG2 Assay for human Nuclear Respiratory Factor 1 (NRF1) Orphan Gene (AID 2282987); settings: HepG2 NRF1 cis-element reporter, Attagene multiplex; actives raise or lower the signal
Outline: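 Transcriptional reporter readout, one component of a 52-endpoint multiplexed HepG2 panel. Exposure 24 h; mRNA detected via RT-PCR and fluorescent capillary electrophoresis; fitting in both directions against DMSO.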

[8] = ATG_NFI_CIS: Attagene CIS-FACTORIAL HepG2 Assay for human Nuclear Factor I (NFI) (AID 2282989); settings: HepG2 cis-regulatory reporter, NFI response element transcription; actives raise or lower the signal
Outline: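 Reporter transcription driven by endogenous transcription factors in HepG2 cells; 24 h treatment. Quantitation by labelled RT-PCR fragments on capillary electrophoresis, gain- or loss-of-signal relative to DMSO.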

[9] = target: Myc proto-oncogene protein (Homo sapiens) (UniProt P01106); assay: ATG_Myc_CIS: Attagene CIS-FACTORIAL HepG2 Assay for human Myelocytomatosis (Myc) Proto-Oncogene Transcription Factor (AID 2282990); settings: HepG2, Attagene cis-reporter transcription factor activity; actives raise or lower the signal
Outline: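 After 24 h chemical treatment of HepG2 cells carrying multiplexed cis-regulated reporter constructs, reporter transcripts quantified by RT-PCR and capillary electrophoresis of fluorescent fragments. Gain or loss fitted against DMSO baseline.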

[10] = ATG_NF_kB_CIS: Attagene CIS-FACTORIAL HepG2 Assay for human Nuclear Factor Kappa B (NF-kB) (AID 2282991); settings: HepG2 Attagene cis-factorial NF-kB reporter mRNA; actives raise or lower the signal
Outline: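 HepG2, transient multi-reporter transfection, cis promoter elements (endogenous TFs). 24 h exposure. Total RNA → RT → PCR → 6-FAM label → HpaI → CE. Gain/loss vs DMSO.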

[11] = ATG_NRF2_ARE_CIS: Attagene CIS-FACTORIAL HepG2 Assay for human Nuclear Factor Erythroid 2 Related Factor 2 (NFR2) response to Antioxidant Response Elements (ARE) (AID 2282992); settings: HepG2 Attagene ARE/NRF2 reporter, transcription factor activity; actives raise or lower the signal;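 for AC50: reporter mRNA level measured by RT-PCR and capillary electrophoresis fluorescence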
Outline: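 Transient MRTU transfection of HepG2; 24 h compound exposure; TriZol RNA, RT with oligo(dT), PCR, 6-FAM primer extension, HpaI cut, CE. Bidirectional fit vs DMSO.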

[12] = ATG_Oct_MLP_CIS: Attagene CIS-FACTORIAL HepG2 Assay for human Octamer-Binding Transcription Factor (Oct) (AID 2282993); settings: HepG2 Attagene cis-factorial Oct reporter, mRNA; actives raise or lower the signal
Outline: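 Transfected HepG2 cells, 24 h treatment. Reporter mRNA quantified by RT-PCR–capillary electrophoresis; bidirectional fitting against DMSO.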

[13] = target: Cellular tumor antigen p53 (Homo sapiens) (UniProt P04637); assay: ATG_p53_CIS: Attagene CIS-FACTORIAL HepG2 Assay for human p53 Transcription Factor (AID 2282994); settings: HepG2 p53 cis-element reporter, Attagene mRNA; actives raise or lower the signal
Outline: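 HepG2, transient MRTU transfection (cis promoter elements, endogenous TFs); 24 h dosing; RNA isolation, RT-PCR, 6-FAM primer extension, HpaI digest, CE fluorescence; bidirectional fit vs DMSO.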

[14] = BSK_3C_TissueFactor: BioMAP Diversity Plus: 3C Assay for Tissue Factor Biomarker Activity (AID 2282997); settings: BioMAP 3C HUVEC, tissue factor biomarker readout; actives raise or lower the signal
Outline: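 ELISA read-out of Tissue Factor levels on human umbilical vein endothelium collected 24 h after chemical dosing. Gain or loss of signal was fitted relative to DMSO.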

[15] = BSK_3C_uPAR: BioMAP Diversity Plus: 3C Assay for Urokinase-type plasminogen activator receptor (uPAR) Biomarker Activity (AID 2282998); settings: BioMAP 3C HUVEC, uPAR biomarker ELISA; actives raise or lower the signal
Outline: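 Readout: ELISA for surface uPAR. System: human umbilical vein endothelial primary cells, 24 h after chemical exposure. Analysis: bidirectional fit, DMSO baseline.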

[16] = BSK_3C_VCAM1: BioMAP Diversity Plus: 3C Assay for Vascular cell adhesion molecule 1 (VCAM1) Biomarker Activity (AID 2282999); settings: BioMAP 3C HUVEC, VCAM1 ELISA, cytokine-stimulated; actives raise or lower the signal
Outline: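 Endothelial cells from human umbilical vein are treated with test chemical. At 24 h, VCAM-1 is measured by ELISA, and responses in either direction are fitted relative to DMSO.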

[17] = BSK_4H_Eotaxin3: BioMAP Diversity Plus: 4H Assay for Eotaxin 3 Biomarker Activity (AID 2283000); settings: primary human endothelial cells (HUVEC); actives raise or lower the signal;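 note: CCL26 protein level quantified by ELISA in parallel with SRB cytotoxicity check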
Outline: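 Chemicals were added to human umbilical vein endothelium cultures, and Eotaxin-3 was quantified by ELISA at 24 h. Values were derived by bidirectional fitting with DMSO serving as negative control and activity baseline.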

Measured: AC50

Chain of Nuclear receptor subfamily 4 group A member 2 (Homo sapiens) (P43354 whole entry, looked up, the tested form may be a part): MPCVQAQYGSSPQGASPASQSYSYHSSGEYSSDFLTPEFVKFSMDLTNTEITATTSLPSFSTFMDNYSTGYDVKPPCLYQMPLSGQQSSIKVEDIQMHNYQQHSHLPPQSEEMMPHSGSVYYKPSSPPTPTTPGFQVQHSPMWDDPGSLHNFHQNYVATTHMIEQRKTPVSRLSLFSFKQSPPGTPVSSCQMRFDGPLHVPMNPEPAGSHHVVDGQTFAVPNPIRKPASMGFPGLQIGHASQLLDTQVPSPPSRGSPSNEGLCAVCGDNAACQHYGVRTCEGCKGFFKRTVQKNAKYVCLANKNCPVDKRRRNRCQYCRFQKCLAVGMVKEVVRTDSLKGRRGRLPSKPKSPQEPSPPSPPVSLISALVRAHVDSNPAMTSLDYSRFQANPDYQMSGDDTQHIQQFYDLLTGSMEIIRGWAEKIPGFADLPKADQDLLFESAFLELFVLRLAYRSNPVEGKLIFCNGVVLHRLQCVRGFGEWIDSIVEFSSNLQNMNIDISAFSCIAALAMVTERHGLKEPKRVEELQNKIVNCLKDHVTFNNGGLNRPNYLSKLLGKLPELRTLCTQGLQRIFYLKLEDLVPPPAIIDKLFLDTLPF
Chain of Hepatocyte nuclear factor 4-alpha (Homo sapiens) (P41235 whole entry, looked up, the tested form may be a part): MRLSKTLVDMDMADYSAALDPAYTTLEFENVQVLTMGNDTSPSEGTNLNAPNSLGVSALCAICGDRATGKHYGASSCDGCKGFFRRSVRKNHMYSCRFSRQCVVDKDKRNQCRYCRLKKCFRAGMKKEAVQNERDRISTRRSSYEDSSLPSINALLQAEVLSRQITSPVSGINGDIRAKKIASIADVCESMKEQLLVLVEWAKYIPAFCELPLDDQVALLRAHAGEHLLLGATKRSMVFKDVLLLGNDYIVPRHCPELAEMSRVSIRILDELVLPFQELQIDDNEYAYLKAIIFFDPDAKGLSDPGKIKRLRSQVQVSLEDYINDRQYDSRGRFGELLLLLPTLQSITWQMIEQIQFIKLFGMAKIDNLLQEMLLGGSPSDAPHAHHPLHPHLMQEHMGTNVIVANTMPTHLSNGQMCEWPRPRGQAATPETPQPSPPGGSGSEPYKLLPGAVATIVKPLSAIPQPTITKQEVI
Chain of Cellular tumor antigen p53 (Homo sapiens) (P04637 whole entry, looked up): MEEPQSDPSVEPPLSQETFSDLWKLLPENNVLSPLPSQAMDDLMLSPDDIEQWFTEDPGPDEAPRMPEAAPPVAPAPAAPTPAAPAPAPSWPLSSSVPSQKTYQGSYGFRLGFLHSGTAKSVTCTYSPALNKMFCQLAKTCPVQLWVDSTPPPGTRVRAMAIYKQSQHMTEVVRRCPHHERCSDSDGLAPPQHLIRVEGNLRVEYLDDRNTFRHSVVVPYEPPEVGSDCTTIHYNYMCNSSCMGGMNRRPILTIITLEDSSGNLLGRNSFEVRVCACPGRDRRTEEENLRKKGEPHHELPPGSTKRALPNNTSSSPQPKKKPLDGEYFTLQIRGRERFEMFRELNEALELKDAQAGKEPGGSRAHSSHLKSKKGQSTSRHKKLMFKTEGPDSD
Chain of Glucocorticoid receptor (Homo sapiens) (P04150 whole entry, looked up, the tested form may be a part): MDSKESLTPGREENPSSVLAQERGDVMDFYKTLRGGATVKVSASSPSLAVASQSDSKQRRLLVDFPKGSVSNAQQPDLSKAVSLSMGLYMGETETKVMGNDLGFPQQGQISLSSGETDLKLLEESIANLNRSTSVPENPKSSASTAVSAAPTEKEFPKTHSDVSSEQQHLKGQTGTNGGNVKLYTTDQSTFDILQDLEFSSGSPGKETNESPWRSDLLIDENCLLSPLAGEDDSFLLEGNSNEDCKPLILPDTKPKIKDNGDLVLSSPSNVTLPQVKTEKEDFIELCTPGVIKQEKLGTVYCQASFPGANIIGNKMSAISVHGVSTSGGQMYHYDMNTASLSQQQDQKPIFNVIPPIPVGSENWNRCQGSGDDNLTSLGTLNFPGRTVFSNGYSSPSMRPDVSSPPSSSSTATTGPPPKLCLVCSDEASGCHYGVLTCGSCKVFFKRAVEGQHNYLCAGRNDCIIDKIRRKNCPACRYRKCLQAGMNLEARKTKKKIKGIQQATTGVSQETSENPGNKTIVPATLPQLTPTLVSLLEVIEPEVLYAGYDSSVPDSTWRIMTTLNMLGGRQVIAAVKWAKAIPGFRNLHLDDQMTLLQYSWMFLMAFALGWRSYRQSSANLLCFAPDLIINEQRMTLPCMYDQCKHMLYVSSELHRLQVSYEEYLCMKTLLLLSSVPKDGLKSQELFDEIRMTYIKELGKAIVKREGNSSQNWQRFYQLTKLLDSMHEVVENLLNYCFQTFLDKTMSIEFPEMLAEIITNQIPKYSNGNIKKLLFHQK
Chain of Transcriptional activator Myb (Homo sapiens) (P10242 whole entry, looked up): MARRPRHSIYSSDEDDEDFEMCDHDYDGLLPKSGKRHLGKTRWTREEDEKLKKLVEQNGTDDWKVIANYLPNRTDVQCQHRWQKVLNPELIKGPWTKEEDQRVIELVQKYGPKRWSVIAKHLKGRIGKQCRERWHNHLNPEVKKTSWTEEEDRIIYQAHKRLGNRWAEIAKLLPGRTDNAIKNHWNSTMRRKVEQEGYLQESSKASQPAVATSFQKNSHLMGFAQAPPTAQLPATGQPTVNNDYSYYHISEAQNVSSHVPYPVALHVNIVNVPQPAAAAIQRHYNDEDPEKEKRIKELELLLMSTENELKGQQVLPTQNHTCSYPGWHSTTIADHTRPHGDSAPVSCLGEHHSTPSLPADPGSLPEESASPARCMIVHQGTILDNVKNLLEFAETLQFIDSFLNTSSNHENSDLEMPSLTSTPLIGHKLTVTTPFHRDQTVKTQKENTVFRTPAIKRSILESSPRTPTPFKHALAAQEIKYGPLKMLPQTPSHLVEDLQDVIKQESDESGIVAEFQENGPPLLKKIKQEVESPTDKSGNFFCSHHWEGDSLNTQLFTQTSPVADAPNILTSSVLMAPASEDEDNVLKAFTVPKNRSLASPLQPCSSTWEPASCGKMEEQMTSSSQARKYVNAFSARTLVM
Chain of Myc proto-oncogene protein (Homo sapiens) (P01106 whole entry, looked up, the tested form may be a part): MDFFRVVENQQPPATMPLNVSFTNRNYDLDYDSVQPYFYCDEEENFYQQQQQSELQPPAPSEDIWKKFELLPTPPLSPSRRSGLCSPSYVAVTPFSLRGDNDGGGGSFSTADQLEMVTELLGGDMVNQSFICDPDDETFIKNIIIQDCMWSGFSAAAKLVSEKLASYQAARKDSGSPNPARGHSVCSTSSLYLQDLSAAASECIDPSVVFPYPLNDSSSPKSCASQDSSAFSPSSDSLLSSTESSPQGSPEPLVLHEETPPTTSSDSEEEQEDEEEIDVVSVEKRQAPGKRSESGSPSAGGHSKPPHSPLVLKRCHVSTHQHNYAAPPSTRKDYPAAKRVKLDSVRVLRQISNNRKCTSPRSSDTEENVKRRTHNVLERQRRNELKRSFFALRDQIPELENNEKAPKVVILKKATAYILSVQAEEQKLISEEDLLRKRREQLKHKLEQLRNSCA
Chain of Nuclear respiratory factor 1 (Homo sapiens) (Q16656 whole entry, looked up): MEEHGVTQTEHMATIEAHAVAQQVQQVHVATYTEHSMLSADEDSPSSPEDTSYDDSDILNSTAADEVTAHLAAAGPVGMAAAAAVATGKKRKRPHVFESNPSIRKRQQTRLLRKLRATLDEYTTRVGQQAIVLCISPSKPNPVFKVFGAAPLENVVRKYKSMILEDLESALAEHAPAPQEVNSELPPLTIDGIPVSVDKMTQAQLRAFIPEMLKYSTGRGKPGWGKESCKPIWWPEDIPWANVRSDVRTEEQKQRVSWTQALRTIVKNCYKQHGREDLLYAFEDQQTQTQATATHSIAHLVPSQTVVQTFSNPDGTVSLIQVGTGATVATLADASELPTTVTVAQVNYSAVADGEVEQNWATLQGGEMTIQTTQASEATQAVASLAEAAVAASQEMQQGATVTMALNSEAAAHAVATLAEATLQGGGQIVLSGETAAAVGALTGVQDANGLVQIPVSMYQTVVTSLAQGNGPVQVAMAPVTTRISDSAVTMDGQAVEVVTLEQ

CCn1nc(C)c2c1C(=O)NCC(c1ccc(O)cc1)=N2
inactive: [1] | [2] | [3] | [4] | [5] | [6] | [7] | [8] | [9] | [10] | [11] | [12] | [14] | [15] | [16] | [17]
active: [13] 2.9 µM

c1ccc(C(O[C@@H]2CCCN(CCc3ccc4c(c3)OCO4)C2)c2ccccc2)cc1
inactive: [1] | [2] | [3] | [4] | [5] | [6] | [7] | [9] | [14] | [16] | [17]
active: [11] 33 µM | [12] 23.3 µM | [13] 52.6 µM | [15] 27.5 µM

CCCc1ccccc1
inactive: [1] | [2] | [3] | [5] | [7] | [8] | [9] | [11] | [12] | [13] | [14] | [15] | [16] | [17]

CCCCCOC(C)=O
inactive: [1] | [3] | [4] | [5] | [6] | [7] | [9] | [10] | [11] | [12] | [14] | [15] | [16] | [17]

NC(=O)NN=Cc1ccc([N+](=O)[O-])o1
inactive: [1] | [2] | [3] | [5] | [6] | [7] | [8] | [9] | [13] | [14] | [15] | [16] | [17]
active: [11] 27.8 µM

O=C(O)c1cccc(C[C@@H]2COc3ccc(OCc4nc5cc(F)ccc5s4)cc3[C@@H]2O)c1
active: [11] 32.3 µM
inactive: [1] | [4] | [5] | [7] | [9] | [13] | [14] | [15] | [16] | [17]

— PubChem BioAssay (EPA / NIEHS)
